Screens as filed in PubChem.
MARV entry inh: inhibitors of Marburg virus binding or cell entry | Marburg virus pseudotyped entry inhibition, cell reporter | Potency, µM (top dose mostly 37.8 µM), for inactives: at the top dose activity change, negative = inhibition, hits mostly inhibitors | hit rate 1.8% among 300,000 | AID 540276; calls by dose curve; tested in HEK293 cells; also: potency is read from the fitted curve at half-maximal effect
HCMV inh: human cytomegalovirus inhibition; HFF cells, HCMV-luciferase reporter, 72 h; hits give low values; activity change, negative = inhibition, % at 57.5 µM; hit rate 4.5% among 410,000; AID 1259415; in the data active = activity change below about -60%; inconclusive = no clear call, values can overlap the other calls; inactive = above about -39%
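Human foreskin fibroblasts infected with luciferase-reporter HCMV at MOI 1 PFU/cell, compounds at two doses. Luciferase measured 72 h post infection; normalized to buffer-only basal and Salinomycin (10uM) controls.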
FMDV antiviral: foot and mouth disease virus antiviral activity. Potency, µM (doses to about 57.9 µM), for inactives: top-dose activity change, negative = inhibition, usual class: inhibitors. AID 1159524. hit rate 1.2% among 410,000. FMDV antiviral cell-based qHTS; calls by dose curve; tested in HEK293T cells; also: read-out not given here; potency is read from the fitted curve at half-maximal effect; nearly all actives have a fitted effect of over 45% in size
LASV entry inh: blocks Lassa virus binding to or entry into cells; Potency, µM (titrated, usually from 37.9 µM), without a hit: top-dose activity change, negative = inhibition, most hits filed as inhibitors; hit rate 1.2% among 300,000; Lassa virus pseudotype entry inhibition, cell reporter; calls by dose curve; tested in HEK293 cells; also: potency is read from the fitted curve at half-maximal effect; nearly all actives have a fitted effect of over 50% in size
Vaccinia mCherry: vaccinia inhibition (mCherry reporter) | AID 720579 | Potency, µM (doses to about 36.5 µM), inactives show at the highest dose activity change, negative = inhibition, most hits filed as inhibitors | hit rate 0.63% among 310,000 | Vaccinia virus mCherry reporter infection, fluorescence; calls by dose curve; tested in A549 cells; also: potency is read from the fitted curve at half-maximal effect; nearly all actives have a fitted effect of over 35% in size
Vaccinia Venus: inhibitors of vaccinia virus (Venus reporter) | Vaccinia virus Venus reporter expression, fluorescence | hit rate 0.46% among 330,000 | AID 720580 | Potency, µM (doses to about 36.5 µM), inactives show at the highest dose activity change, negative = inhibition, actives largely listed as inhibitors; calls by dose curve; tested in A549 cells; also: potency is read from the fitted curve at half-maximal effect; nearly all actives have a fitted effect of over 30% in size
An asterisk follows results filed as active; i = inactive; ? = inconclusive; . = no result shown; + = active, no number; ! = not active in a repeat; [ ] = dose if it differs, or a comment. Shown are actives, neighbours in structure and some others; about 6.5% of the full set was active somewhere. % is scaled to controls: 0 for no effect and ±100 for the full control effect.

SMILES	MARV entry inh	HCMV inh	FMDV antiviral	LASV entry inh	Vaccinia mCherry	Vaccinia Venus
Cc1coc2c1C(=O)C(=O)c1c-2ccc2c(C)cccc12	.	.	?	.	?	7.1µM*
CCOC(=O)Cc1csc(NC(=O)CSc2ncnc3c2cnn3-c2ccc(OC)cc2)n1	?	-2	22µM*	2µM*	i	-26%
CCn1cc(S(=O)(=O)c2ccc(C)cc2)c(=O)c2cc(F)c(N3CCCCCC3)cc21	.	11	-17%	4%[46.1 µM]	?	?
COc1ccc(N2CCn3c2nc2c3c(=O)n(CCCc3ccccc3)c(=O)n2C)c(OC)c1	?	-90*	13µM*	?	.	.
CN(C)c1nc2c(N)ncnc2n1C1OC(CO)C(O)C1O (configuration not stated)	17%	-20	-6%	0%	-15%	-9%
CCN(CC)P(=O)(Nc1ccc(C)cc1Br)c1ccc(N(C)C)cc1NC(=O)c1ccco1 (configuration not stated)	11µM*	-78*	-29%	.	-13%	-2%
O=[N+]([O-])c1ccc2c(c1)CCCO[C@]21O[C@H](CCO)C[C@H](O)[C@H]1O	.	-15	.	.	.	.
CCCCn1c(=N)n(CCOc2ccccc2OC)c2ccccc21	?	-71*	?	?	-19%[7.34 µM]	-20%[7.34 µM]
CCOC(=O)C1=C(C)NC(C)=C(C(=O)OCC)C1C(=O)OCC(=O)N1c2ccccc2CC1C (configuration not stated)	13µM*!	20	25%	?	-30%	-6%
CCCCn1c(N2CCC(Cc3ccccc3)CC2)nc2c1c(=O)[nH]c(=O)n2C	?	-28	28µM*	?	.	?
COC(=O)c1ccc(COC(=O)c2ccc(CS(=O)(=O)c3ccc(C)cc3)cc2)cc1	4%	34	5%	-4%	1%	-8%
C/C(Cl)=C\Cn1c(N2CCCC2)nc2c1c(=O)[nH]c(=O)n2C	-23%	-89*	-13%	5%	.	-11%
O=S(=O)(c1ccc2c(c1)OCO2)N1CCN(c2nc(-c3cccs3)nc3ccccc23)CC1	.	.	.	.	i	-19%
CCC1CN(CCNC(=O)c2ccc(N3CCOCC3)cc2)Cc2cc(OC)ccc2O1 (configuration not stated)	.	.	-5%	.	-19%	-11%
COc1cc(=O)n2c(c1C(=O)NC(C)c1ccco1)CCN(Cc1cc3ccccc3o1)CC2 (configuration not stated)	.	.	1%	.	-8%	12%
CC1=NOC(=O)/C1=C\c1ccc(-c2cc(Cl)ccc2Cl)o1	9%	-104*	10µM*	22%	i	0%
COc1ccc(N(C(=O)c2snc(C(N)=O)c2N)C(C(=O)NC2CCCCC2)c2ccc(C)o2)cc1 (configuration not stated)	?	-70*	-15%	?	-17%	-14%
CC1=C(CCC(=O)O)c2cc3nc(cc4[nH]c(cc5[nH]c(cc1n2)c(C)c5C(C)O)c(C)c4C(C)O)C(C)=C3CCC(=O)O (configuration not stated)	.	.	-5%	.	-12%	-2%
Cc1cc(C)c(C#N)c(SCc2ccccc2)n1	4%	-3	-13%	0%	.	-10%
CCCC[C@]1(C(=O)OCC)C[C@H](CN2CCOCC2)OC1=O	5%	.	.	.	.	.
COc1ccc(/C=C/C(=O)Nc2ccccc2)cc1OC	4%[46.1 µM]	-4	67%	16%	-4%	-1%
CC(NCC(=O)Nc1ccccc1C(=O)NC1CC1)c1cccc(Cl)c1 (configuration not stated)	?	18	-10%	-5%[46.1 µM]	i	-13%
O=C(c1ccc(CS(=O)c2ccccc2Cl)o1)N1CCN(c2cccc(C(F)(F)F)c2)CC1 (configuration not stated)	.	-96*	?	-13%[46.1 µM]	-16%	?
CCSc1nnc(NC(=O)C(C(F)(F)F)C(F)(F)F)s1	-11%	-2	-13%	-10%	.	.
CCOc1ccc(NC(=O)Cn2c(=O)c(CNc3ccc(OC)cc3)cc3ccc(OC)cc32)cc1	.	-27	12%	-7%[46.1 µM]	1%	-4%
SMILES	MARV entry inh	HCMV inh	FMDV antiviral	LASV entry inh	Vaccinia mCherry	Vaccinia Venus
COC(=O)c1cc2occc2n1CC(=O)Nc1ccc(N(C)C)cc1	-6%[46.1 µM]	14	15%	.	-12%	-6%
O=C(c1cccnc1)C1CCCN(Cc2ccc3c(c2)CN(C(=O)c2ccc4[nH]ccc4c2)CCO3)C1 (configuration not stated)	.	.	-10%	.	-2%	10%
CC(=O)Nc1cccc(NC(=O)Nc2cccc(Cl)c2C)c1	-1%[46.1 µM]	-71*	-12%	-17%[46.1 µM]	i	-23%
COCc1cc(C)nc(OCC(=O)N/N=C/c2ccc(-c3cc([N+](=O)[O-])ccc3C)o2)c1C#N	16%	-25	-12%	5%	-14%	-10%
C/C(=N\NC(=S)NC1CCCCC1)c1ccc(Cl)c(Cl)c1	.	-14	-8%	.	.	.
CCC(=NCc1ccco1)c1c(O)n(C2CCCCC2)c(=O)[nH]c1=O	-2%	-29	?	3.7µM*	.	.
COc1cc2cc(CN(CCc3cccc(C)c3)C(=S)NCCCN3CCOCC3)c(=O)[nH]c2cc1OC	10µM*	-82*	-11%	?	-3%	?
Cc1ccc(C)c(Nc2nc3c(S(=O)(=O)c4ccc(C(C)C)cc4)nnn3c3ccsc23)c1	.	-71*	-7%	?	-28%	-27%
Cc1ccc([N+](=O)[O-])cc1S(=O)(=O)Nc1ccc(C(=O)N(C)C)cc1	6%[46.1 µM]	?	0%	9%	i	-8%
O=C(Nc1ccc2c(c1)N(C1CCCC1)C(=O)c1ccccc1S2)c1ccccc1	.	-64*	0%	2.8µM*	-8%	-5%
CCOC(=O)C1CCCN(Cc2c(F)cccc2Cl)C1 (configuration not stated)	-3%	-75*	-8%	2%	.	.
C(=C\c1ccccc1)/CN1CCN(C(c2ccccc2)c2ccccc2)CC1	21µM*!	?	0%	15µM*!	i	-25%
O=C(Nc1ccc(N2CCOCC2)cc1)c1ccc([N+](=O)[O-])o1	?	-103*	27%	-28%[46.1 µM]	11µM*	?
CCCCNC(=O)C(NC(=O)c1ccccc1)C(=O)c1ccccc1 (configuration not stated)	.	-6	1%	.	-9%	-16%
COc1cccc(CNC(=O)c2c(OC)cc(=O)n3c2CCN(C(=O)c2ccoc2C)CC3)c1	.	.	-4%	.	-11%	-4%
CCOC(=O)C1=C(CN2CCCCC2)NC(=O)NC1c1cc(C)ccc1C (configuration not stated)	9.2µM*	1	?	-25%[46.1 µM]	-12%	-9%
CCCCCCn1c(N2CCC(C)CC2)nc2c1c(=O)[nH]c(=O)n2C	-14%	-19	20µM*	?	.	-13%
COc1ccc(-c2nc(C(=O)NCC3CCCO3)cc3c2[nH]c2ccccc23)cc1 (configuration not stated)	.	?	?	.	?	-21%
Cc1nnnn1/C(=C\c1ccccc1)C(=O)OCC(=O)Nc1cccc(S(=O)(=O)N(C)C)c1	.	-61*	14µM*	.	.	.
CCCCNC(=O)C(C)(C)n1cc(NC(=O)c2cc(C)oc2C)cn1	.	3	.	.	.	.
